Screening results: PubChem BioAssay, National Center for Advancing Translational Sciences (NCATS)
Shown are actives, neighbours in structure and some others; about 2.6% of the full set was active somewhere.
AmpC nodet inh – inhibitors of E. coli AmpC beta-lactamase without detergent. Potency, µM (titrated, usually from 28.7 µM), for the others: top-dose activity change, negative = inhibition. 71,000 tested, 1.8% active. P00811. AID 585. AmpC nitrocefin hydrolysis, absorbance 480 nm, no detergent; note: % of control where 0% means no effect
Target sequence (P00811 whole entry, looked up): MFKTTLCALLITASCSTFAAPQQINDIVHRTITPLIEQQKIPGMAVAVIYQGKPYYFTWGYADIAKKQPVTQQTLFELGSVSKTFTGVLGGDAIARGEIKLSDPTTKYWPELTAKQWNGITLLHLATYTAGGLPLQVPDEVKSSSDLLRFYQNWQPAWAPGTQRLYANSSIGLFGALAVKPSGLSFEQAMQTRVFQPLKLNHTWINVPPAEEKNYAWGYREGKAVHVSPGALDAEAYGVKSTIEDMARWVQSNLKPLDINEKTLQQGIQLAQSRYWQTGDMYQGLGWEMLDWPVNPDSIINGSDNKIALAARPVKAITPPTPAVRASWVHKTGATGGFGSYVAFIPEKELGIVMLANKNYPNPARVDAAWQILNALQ
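AmpC in 20 mM phosphate buffer pH 7.0 was preincubated 15 min at room temperature with compounds. Nitrocefin (800 uM stock) was then added and hydrolysis followed at 480 nm every 20 s for 4 min.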
Prx2 Sm inh – blocks S. mansoni peroxiredoxin 2 enzymatic activity. S. mansoni Prx2 activity coupled to TGR/GSH (TGR is thioredoxin glutathione reductase), NADPH fluorescence loss, qHTS. Potency, µM. 65,000 tested, 0.07% active. AID 448
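Coupled assay in which S. mansoni TGR passes NADPH reducing equivalents via glutathione to Prx2, which reduces H2O2. Compounds were preincubated 15 min at room temperature with 25 nM TGR/50 nM Prx2 mix. Kinetic NADPH fluorescence loss (ex 365/em 450 nm) was monitored.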
AmpC inh det – AmpC beta-lactamase inhibition, detergent assay. P00811. purified AmpC, nitrocefin hydrolysis with detergent. Potency, µM (titrated, usually from 28.7 µM), without a hit: at the top dose activity change, negative = inhibition. 71,000 tested, 0.09% active. AID 584; active = well fitted curve in the direction sought with a large enough effect; inconclusive = small, poorly fitted or top-dose-only effect; note: % is set by controls: 0 for no effect and ±100 for the full control effect
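E. coli AmpC (5.3 nM) in 20 mM phosphate pH 7.0 with 0.01% Triton X-100, preincubated 15 min RT with compound; nitrocefin (2 uL of 800 uM stock) hydrolysis followed by 480 nm absorbance every 20 s over 4 min.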
Anthrax LT inh – blocks cellular internalization of anthrax lethal toxin | Cells, anthrax lethal toxin internalization, FRET ratio (460/530) | Potency, µM (top dose mostly 40 µM), for the others: at the highest dose activity change, negative = inhibition, most hits filed as inhibitors | 70,000 tested, 0.67% active | AID 912; note: % is set by controls: 0 for no effect and ±100 for the full control effect; nearly all actives have a fitted effect of over 50% in size
* marks the source's active call; other numbers are inactive results; ? = inconclusive; . = not tested or not shown; ! = a repeat was not active; [ ] = remark or other dose. Unless noted, calls come from the whole dose curve. Potency is the fitted concentration of half-maximal effect.

SMILES	AmpC nodet inh	Prx2 Sm inh	AmpC inh det	Anthrax LT inh
CC1CC(C)CN(CCCNC(=O)Cn2ncc3c(=O)oc4ccccc4c32)C1 (stereo not given)	3.16µM*[single pt active]	>57	9.2%	-5.6%
O=C(c1ccco1)N1CCN(c2nc3ccccc3n3nnnc23)CC1	39.7%	>57	21.2%	-3.8%
Cc1ccc(S(=O)(=O)Cc2ccc(C(=O)N3CCCCCC3)o2)cc1	49.1%	>57	15.4%	-7.7%
Cc1ccc2c(c1)NC(=O)C(CC(=O)NCc1ccc(F)cc1)O2 (stereo not given)	?	>57	10.0%	-5.7%
N#CC1=C2SCN(c3ccccc3)CN2C(=O)CC1c1c(Cl)cccc1Cl (stereo not given)	2.51µM*	.	7.5%	?
Cc1ccc(Cn2ccc(NC(=O)c3cc(-c4ccc(F)cc4)on3)n2)cc1	7.94µM*	>57	6.8%	-5.8%
Cc1ccc(N2C(=O)c3ccccc3C2O)nc1 (stereo not given)	3.98µM*[single pt active]	>57	11.5%	14.2%
O=C(c1ccc2c(=O)n(Cc3ccc4c(c3)OCO4)c(=S)[nH]c2c1)N1CCCCC1	15.8µM*[single pt active]	>57	11.4%	0.9%
O=S(=O)(Nc1ccc2nc(-c3ccc(Br)o3)[nH]c2c1)c1ccccc1	3.16µM*	>57	10.4%	.
C/C=C1\CC2C=CC1C2 (stereo not given)	-12.8%	.	8.6%	-6.9%
O=C1c2ccccc2C(Nc2ccc(Cl)cn2)N1c1ccccn1 (stereo not given)	3.98µM*[single pt active]	>57	14.8%	-22.2%
CCN(C(=O)c1cnc(N2CCN(c3ncccn3)CC2)c2ccccc12)c1cccc(Cl)c1	95.0%	>57	-3.6%	15.8µM*
CCOC(=O)N1CCC(NC(=O)c2cc3c(-c4ccc(Cl)cc4)nn(C)c3s2)CC1	3.98µM*[single pt active]	>57	11.2%	-2.3%
O=C1c2ccccc2C(Nc2cccnc2)N1Cc1ccccc1Cl (stereo not given)	3.98µM*[single pt active]	>57	12.0%	-14.6%
N=C(N)C(N=Nc1ccccc1)C(=N)N (stereo not given)	8.2%[5.75 µM]	>57	-3.4%[5.75 µM]	-10.7%[8 µM]
C[C@H](CCC(=O)O)[C@H]1CC[C@@H]2[C@@H]3CC[C@H]4C[C@@H](O)CC[C@@]4(C)[C@@H]3C[C@H](O)[C@@]21C	23.9%[5.75 µM]	>57	-3.4%[5.75 µM]	-10.0%[8 µM]
CN(C)CCNC(=O)c1ccc(CS(=O)(=O)c2c(Cl)cccc2Cl)o1	9.9%	>57	4.4%	-21.8%
CCC(c1nnnn1Cc1ccco1)N(CCc1ccccc1)Cc1cc2cc(C)ccc2[nH]c1=O (stereo not given)	15.6%	>57	1.0%	-18.1%
Cc1ccc(Cn2ccc(NC(=O)c3cc(CC(C)C)on3)n2)cc1	3.98µM*[single pt active]	>57	7.9%	?
CN(C)c1oc(-c2ccccc2Cl)nc1C#N	0.9%	.	-5.6%	1.4%
CC1(C(=O)NC2CCCCC2)CCC(=O)N1Cc1cccs1 (stereo not given)	3.98µM*[single pt active]	>57	13.3%	-25.2%
CN(CCNC(=O)c1cn(C)c2ccc(S(=O)(=O)N(C)C)cc2c1=O)CCc1ccccc1	3.98µM*[single pt active]	>57	14.1%	-13.2%
CCOC(=O)c1c(N)nn(C(C)=O)c1-c1ccccc1	2.2%	>57	-6.6%	-1.0%
COc1cccc(NC(=O)c2ccc(CN3CCN(c4ccccc4)CC3)cc2)c1	31.7%	>57	-5.1%	10µM*
CCCc1c(-c2ccc(O)cc2)nn(-c2ccc(O)cc2)c1-c1ccc(O)cc1	7.94µM*!	>57	-6.6%	?
SMILES	AmpC nodet inh	Prx2 Sm inh	AmpC inh det	Anthrax LT inh
COc1ccc(-c2nnc(NC(=O)c3ccc(S(=O)(=O)N4CCCc5ccccc54)cc3)o2)cc1	12.6µM*	>57	8.9%	-12.8%
Nc1nc2ccc(Oc3ccccc3)cc2s1	-13.3%	>57	-2.0%	-21.6%
CCNc1ncc2nc(C)c(=O)n(Cc3cccs3)c2n1	14.9%	>57	-2.5%	10.5%
CCOC(=O)N1CCN(c2c(NC3CCN(Cc4ccccc4)CC3)c(=O)c2=O)CC1	3.98µM*[single pt active]	>57	9.7%	-9.2%
COc1cc(C2CC(=O)N3CN(c4ccccc4C)CSC3=C2C#N)cc(OC)c1OC (stereo not given)	48.1%	>57	-5.6%	?
CN(CC(=O)N1CCc2ccccc2C1)S(=O)(=O)c1ccc2c(c1)c(=O)n(C)c(=O)n2C	3.98µM*[single pt active]	>57	12.9%	1.0%
COc1cccc2c1C(=O)c1c(O)c3c(c(O)c1C2=O)C[C@@](O)(C(C)=O)C[C@@H]3O[C@H]1C[C@H](N)[C@H](O)[C@H](C)O1	144.3%	>57	8.6%	15.8µM*
COCCNC(=O)c1cc2c(=O)n(C)c3ccccc3c2n1C	3.98µM*[single pt active]	>57	15.0%	-8.4%
CCCc1cc(C(=O)Nc2sc3c(c2C(=O)OCC)CCCC3)no1	3.98µM*[single pt active]	>57	8.1%	-11.8%
CC(C)[C@@H]1NC(=O)[C@H](CCCCN)NC(=O)[C@H](Cc2c[nH]c3ccccc23)NC(=O)[C@H](Cc2ccc(O)cc2)NC(=O)[C@H](C)N(C)C(=O)[C@H](Cc2ccccc2)NC1=O	88.7%	>57	-4.4%	-14.8%
CCOc1ccc(C2CC(c3ccc(F)cc3)Nc3nc(N)nn32)cc1 (stereo not given)	36.1%	>57	12.5%	6.4%
Cc1ccc(-c2nc(CS(=O)CC(=O)NCCN3CCCC3)c(C)o2)cc1 (stereo not given)	3.98µM*[single pt active]	>57	14.9%	9.8%
Cc1oc(-c2ccc(Cl)cc2)nc1CS(=O)CC(=O)NCCN1CCCC1 (stereo not given)	3.98µM*[single pt active]	>57	12.4%	-16.9%
NC(=O)CN1CCN(C(=O)Nc2ccccc2)CC1	3.98µM*[single pt active]	>57	15.1%	-10.7%
ClC1=C(Cl)C2(Cl)C3C(Cl)C=CC3C1(Cl)C2(Cl)Cl (stereo not given)	-24.2%	.	8.3%	15.8µM*
CC(=O)c1ccc(OCC(O)CN2CCN(Cc3ccc4c(c3)OCO4)CC2)cc1 (stereo not given)	3.98µM*[single pt active]	>57	13.9%	-16.9%
CCN1C[C@@]2(C)CC[C@H](O)[C@@]34[C@@H]5C[C@H]6[C@H](O)[C@@H]5[C@](O)(C[C@@H]6OC)[C@H](C[C@@H]23)[C@H]14	-7.4%	>57	-0.6%	?
Cc1noc(NS(=O)(=O)c2ccc(NC(=O)CSc3ncccn3)cc2)c1C	-8.1%	6.8*	3.2%	3.5%
CCOC(=O)N1CCN(c2c(NCC3CCCO3)c(=O)c2=O)CC1 (stereo not given)	3.98µM*[single pt active]	>57	5.2%	-5.7%
COc1cccc(-c2cc(C(=O)Nc3ccc(OC)c(OC)c3)no2)c1	31.7%	>57	-5.2%	-13.4%
O=C(NCc1cccnc1)[C@@H]1[C@@H](C(=O)O)[C@H]2CC[C@@H]1O2	9.8%[5.75 µM]	>57	-2.5%[5.75 µM]	-2.1%[8 µM]
CCOC(=O)c1c(-c2ccccc2)c(C(C)=O)c(=O)n(C)c1C	3.98µM*[single pt active]	>57	7.9%	2.8%
O=C(Nc1ccc2c(c1)OCO2)C1COc2ccccc2O1 (stereo not given)	-10.3%	.	-1.9%	-13.5%
COc1cccc(CNc2nc3ccccc3n2CCN2CCCCC2)c1	50.5%	>57	-3.1%	2.2%
COC(=O)c1ccc(-c2nc(-c3ccc(Br)o3)no2)cc1	3.98µM*[single pt active]	>57	13.9%	-10.7%
CC1CCN(c2c(NCc3ccc(C(=O)NCC4COc5ccccc5O4)cc3)c(=O)c2=O)CC1 (stereo not given)	3.98µM*[single pt active]	>57	15.0%	-2.2%
COc1ccccc1S(=O)(=O)Cc1ccc(C(=O)N2CCN(c3ccccn3)CC2)o1	3.98µM*[single pt active]	>57	10.9%	-13.0%
O=C(CCN1C(=O)C2C3C=CC(C3)C2C1=O)NCCN1CCCc2ccccc21 (stereo not given)	51.9%	>57	-2.3%	3.3%
C[C@H]1[C@H](NC(=O)/C(=N/OC(C)(C)C(=O)O)c2csc(N)n2)C(=O)N1S(=O)(=O)O (stereo in doubt)	0.000794µM*	>57	0.002µM*	-2.6%[3.58 µM]
